Active and inactive are the calls of the source.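 How the source made its calls, unless noted: active means inhibition above 20% together with a positive visual image hit; inconclusive means visual image hit but inhibition not above 20%; inactive means no visual image hit.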
Test: inhibitors of TNFa-induced NFkB p65 translocation, primary screen, imaging, HUVEC, MLSMR starter and 10KST1 sets (AID 438);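 further: compound added about 3h40 before a 20 min TNFalpha stimulation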;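 on inhibition: signal is the nuclear over cytoplasmic p65 intensity ratio per well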
Settings: HUVEC TNFa-induced p65 nuclear translocation; cell count: measured here: nuclei count (cytotoxicity indicator), at 2.08 µM; inhibition: at 2 µM, stronger effect = higher value, 0% TNFa-plus-vehicle, 100% no-TNFa wells

Compound | inhibition | cell count
COc1cc(NS(=O)(=O)c2ccc(N)cc2)nc(OC)n1 | 1.1% (inactive) | 482
C=CCSc1nnc2n(CCc3ccccc3)c(=O)c3c4c(sc3n12)COC(C)(C)C4 | -1.7% (inactive) | 492
COc1c2occc2c(OC)c2c(=O)cc(C)oc12 | -5.1% (inactive) | 555
CCCn1c(=O)c2[nH]c(C3CCCC3)nc2n(CCC)c1=O | -3.1% (inactive) | 503
CCOC(=O)Cc1nnc(Nc2cccc(O)c2)c2ccccc12 | -1.7% (inactive) | 621
COc1ccc(C(=O)Cn2c(N3CCCCC3)nc3c2c(=O)n(C)c(=O)n3C)cc1OC | 4.7% (inactive) | 537
CCn1cc(C(=O)O)c(=O)c2cc(F)c(N3CCNCC3)nc21 | -1.9% (inactive) | 528
Cc1ccc(S(=O)(=O)NC(=O)NN2CCCCCC2)cc1 | -5.1% (inactive) | 604
Cn1c(/C(C#N)=C/Nc2ccccn2)nc2ccccc21 | 4.3% (inactive) | 346
COc1ccc(CNc2oc(COc3ccccc3Cl)nc2C#N)cc1 | -2.2% (inactive) | 436
CC(NC(=O)NCCCC(=O)O)(C(F)(F)F)C(F)(F)F | -3.7% (inactive) | 582
CC(NC(=O)Nc1nccs1)(C(F)(F)F)C(F)(F)F | -2.2% (inactive) | 649
CCC1CCCCN1c1nc(-c2ccncc2)nc2ccccc12 (stereo unspecified) | 0.5% (inactive) | 503
C=C(C)C1Cc2c(C)nn(-c3nc(C)cc(C)n3)c2C1 (stereo unspecified) | -2.7% (inactive) | 462
CCCCOc1ccc(CC(=O)NO)cc1 | -10.2% (inactive) | 619
COC(=O)c1cc(Br)c(=O)n(-c2nccs2)c1 | -4.2% (inactive) | 750
Cc1ccc(NC(=O)CSC2=C(C#N)C(c3ccc4c(c3)OCO4)CC(=O)N2)cc1C (stereo unspecified) | 1.6% (inactive) | 636
CCN(CC)C(=O)c1sc2nc(-c3cccs3)cc(-c3cccs3)c2c1N | -1.7% (inactive) | 443
Cc1ccc(-c2nnc(-c3cccc(Br)c3)o2)cc1 | -1.8% (inactive) | 512
CCCCOc1ccc(C(=O)Nc2ccc(N3CCN(C(C)=O)CC3)cc2)cc1 | -7.3% (inactive) | 490

Compound | inhibition | cell count
CCN(CC)CCNC(=O)c1ccc(NC(C)=O)cc1 | -5.5% (inactive) | 497
COC(=O)c1ccccc1NC(=O)CSc1nnc(-c2ccncc2)o1 | -9.3% (inactive) | 372
CN(C)C(CN1C(=O)C2CC=CCC2C1=O)c1cn(C)c2ccccc12 (stereo unspecified) | 2.5% (inactive) | 665
CCOc1cc(C2Nc3ccccc3C(=O)N2c2ccccc2OC)ccc1O (stereo unspecified) | -3.1% (inactive) | 587
Cc1cn2c(-c3ccncc3)nnc2s1 | -7.7% (inactive) | 443
COc1ccc(/C(O)=C2/C(=O)C(=O)N(CCN(C)C)C2c2ccccn2)cc1OC (stereo unspecified) | -2% (inactive) | 485
Cc1oc2nc(SCCCC(=O)NCCCO)nc(N)c2c1C | -4.5% (inactive) | 507
C[C@@H]1CCC[C@H](C)N1NC(=O)c1ccc(Cl)c(S(N)(=O)=O)c1 | 7.2% (inactive) | 625
O=C(CCCN1C(=O)c2ccccc2C1=O)N1CCC(c2ccccc2)C1 (stereo unspecified) | -8.4% (inactive) | 452
O=C1C2CC=C(Cl)CC2C(=O)N1CNc1ccccn1 (stereo unspecified) | -1.9% (inactive) | 549
COCCNC(=O)c1c(N)n(/N=C/c2cccs2)c2nc3ccccc3nc12 | 7.2% (inactive) | 516
COC(=O)CC1SC(=O)NC1=O (stereo unspecified) | -6.8% (inactive) | 552
N#Cc1nc(COc2ccc(Br)cc2)oc1N1CCCC1 | -2.8% (inactive) | 482
CCOC(=O)C1CCN(C(C)=C2C(=O)c3ccccc3C2=O)CC1 | -0.3% (inactive) | 476
CCSc1nnc(NC(=O)C(CC)(C(F)(F)F)C(F)(F)F)s1 | 0.2% (inactive) | 702
N#CC1=C(N)OC2=C(C(=O)CCC2)C1CCc1ccccc1 (stereo unspecified) | 2.3% (inactive) | 620
Cc1cc(OCC(=O)Nc2ccc3oc(-c4ccncc4)nc3c2)ccc1Cl | -6.9% (inactive) | 485
CCSc1nc(O)c(C2OC(=O)c3c2ccc(OC)c3OC)c(=O)n1-c1ccccc1 (stereo unspecified) | 5.8% (inactive) | 504
Cc1c(C)c2cc(Cl)c(O)c(CN3CCCCC3)c2oc1=O | 1.3% (inactive) | 393

Test: reduction of polyQ htt aggregates in cells – imaging, exon1htt(103Q)mCFP cells, high-content imaging, primary screen (AID 483;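 active means visual image review flags a hit and inhibition of aggregation exceeds 20%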;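 further: compound exposure lasted 3 days before fixation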;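 on nuclei count: percent of the per-plate median nuclei count of sample wells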)
Settings: exon1htt(103Q)mCFP cell line, aggregate imaging, at 2 µM; inhibition of aggregation: stronger effect = higher value; nuclei count: measured here: cell count, toxicity

Compound | inhibition of aggregation | nuclei count [%]
COc1cc(NS(=O)(=O)c2ccc(N)cc2)nc(OC)n1 | -12.6% (inactive) | 82
C=CCSc1nnc2n(CCc3ccccc3)c(=O)c3c4c(sc3n12)COC(C)(C)C4 | 3.5% (inactive) | 115
COc1c2occc2c(OC)c2c(=O)cc(C)oc12 | 13.1% (inactive) | 103
CCCn1c(=O)c2[nH]c(C3CCCC3)nc2n(CCC)c1=O | 26% (inactive) | 92.4
CCOC(=O)Cc1nnc(Nc2cccc(O)c2)c2ccccc12 | -13.1% (inactive) | 99.2
COc1ccc(C(=O)Cn2c(N3CCCCC3)nc3c2c(=O)n(C)c(=O)n3C)cc1OC | 12.9% (inactive) | 90.8
CCn1cc(C(=O)O)c(=O)c2cc(F)c(N3CCNCC3)nc21 | -5% (inactive) | 88.6
Cc1ccc(S(=O)(=O)NC(=O)NN2CCCCCC2)cc1 | 0% (inactive) | 99.6
Cn1c(/C(C#N)=C/Nc2ccccn2)nc2ccccc21 | -16.9% (inactive) | 88.4
COc1ccc(CNc2oc(COc3ccccc3Cl)nc2C#N)cc1 | 21.3% (inactive) | 81.6
CC(NC(=O)NCCCC(=O)O)(C(F)(F)F)C(F)(F)F | 8.7% (inactive) | 98.1
CC(NC(=O)Nc1nccs1)(C(F)(F)F)C(F)(F)F | 0.8% (inactive) | 108
CCC1CCCCN1c1nc(-c2ccncc2)nc2ccccc12 (stereo unspecified) | 7.3% (inactive) | 91.9
C=C(C)C1Cc2c(C)nn(-c3nc(C)cc(C)n3)c2C1 (stereo unspecified) | 5% (inactive) | 84.7
CCCCOc1ccc(CC(=O)NO)cc1 | -11.8% (inactive) | 91
COC(=O)c1cc(Br)c(=O)n(-c2nccs2)c1 | -14.3% (inactive) | 102
Cc1ccc(NC(=O)CSC2=C(C#N)C(c3ccc4c(c3)OCO4)CC(=O)N2)cc1C (stereo unspecified) | -10.3% (inactive) | 122
CCN(CC)C(=O)c1sc2nc(-c3cccs3)cc(-c3cccs3)c2c1N | 0.6% (inactive) | 90
Cc1ccc(-c2nnc(-c3cccc(Br)c3)o2)cc1 | -23.2% (inactive) | 96.1
CCCCOc1ccc(C(=O)Nc2ccc(N3CCN(C(C)=O)CC3)cc2)cc1 | 0.5% (inactive) | 104

Compound | inhibition of aggregation | nuclei count [%]
CCN(CC)CCNC(=O)c1ccc(NC(C)=O)cc1 | -5.6% (inactive) | 94.5
COC(=O)c1ccccc1NC(=O)CSc1nnc(-c2ccncc2)o1 | 3.1% (inactive) | 99.2
CN(C)C(CN1C(=O)C2CC=CCC2C1=O)c1cn(C)c2ccccc12 (stereo unspecified) | 12.2% (inactive) | 99.9
CCOc1cc(C2Nc3ccccc3C(=O)N2c2ccccc2OC)ccc1O (stereo unspecified) | -2.3% (inactive) | 100
Cc1cn2c(-c3ccncc3)nnc2s1 | 5.7% (inactive) | 88.7
COc1ccc(/C(O)=C2/C(=O)C(=O)N(CCN(C)C)C2c2ccccn2)cc1OC (stereo unspecified) | -10.2% (inactive) | 100
Cc1oc2nc(SCCCC(=O)NCCCO)nc(N)c2c1C | 21.9% (inactive) | 90.5
C[C@@H]1CCC[C@H](C)N1NC(=O)c1ccc(Cl)c(S(N)(=O)=O)c1 | 0.7% (inactive) | 108
O=C(CCCN1C(=O)c2ccccc2C1=O)N1CCC(c2ccccc2)C1 (stereo unspecified) | -32.2% (inactive) | 61.9
O=C1C2CC=C(Cl)CC2C(=O)N1CNc1ccccn1 (stereo unspecified) | 21.8% (inactive) | 86.4
COCCNC(=O)c1c(N)n(/N=C/c2cccs2)c2nc3ccccc3nc12 | -25.1% (inactive) | 108
COC(=O)CC1SC(=O)NC1=O (stereo unspecified) | 26.4% (inactive) | 110
N#Cc1nc(COc2ccc(Br)cc2)oc1N1CCCC1 | -13.8% (inactive) | 111
CCOC(=O)C1CCN(C(C)=C2C(=O)c3ccccc3C2=O)CC1 | -15.9% (inactive) | 104
CCSc1nnc(NC(=O)C(CC)(C(F)(F)F)C(F)(F)F)s1 | -6.4% (inactive) | 106
N#CC1=C(N)OC2=C(C(=O)CCC2)C1CCc1ccccc1 (stereo unspecified) | 21% (inactive) | 110
Cc1cc(OCC(=O)Nc2ccc3oc(-c4ccncc4)nc3c2)ccc1Cl | -19.2% (inactive) | 100
CCSc1nc(O)c(C2OC(=O)c3c2ccc(OC)c3OC)c(=O)n1-c1ccccc1 (stereo unspecified) | -6.1% (inactive) | 108
Cc1c(C)c2cc(Cl)c(O)c(CN3CCCCC3)c2oc1=O | -11.8% (inactive) | 100
